# Test results taken from PubChem BioAssay (NCI).
# This is part of a sample that, as a whole, favours compounds with a hit. Of some 83,000 tested, about 20% had one in any assay.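 Each cell line was grown in a 96-well plate and treated with one concentration of compound for 48 hours. Values below 10 were considered active.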 A number with no mark means an inactive call. The source made the active and inactive calls.
# Key:
# Test in all cases: NCI-60 one-dose screen, 48 h (100 = growth as untreated, 0 = no growth, -100 = all killed)
# [1] = system: DU-145 prostate; settings: 10 µM unless noted
# [2] = system: K-562 leukemia; settings: 10 µM unless noted
# [3] = system: MALME-3M melanoma; settings: 10 µM unless noted
# [4] = system: MDA-MB-231 breast; settings: 10 µM unless noted
# [5] = system: RXF 393 renal; settings: 10 µM unless noted
# [6] = system: SF-268 CNS; settings: 10 µM unless noted
# [7] = system: SF-295 CNS; settings: 10 µM unless noted
# [8] = system: SF-539 CNS; settings: 10 µM unless noted
# [9] = system: UACC-257 melanoma; settings: 10 µM
# [10] = system: M14 melanoma; settings: 10 µM unless noted
# [11] = system: HCT-15 colon; settings: 10 µM unless noted
# [12] = system: HT29 colon; settings: 10 µM unless noted
# [13] = system: SNB-75 CNS; settings: 10 µM unless noted
# [14] = system: SNB-19 CNS; settings: 10 µM unless noted
# [15] = system: U251 CNS; settings: 10 µM unless noted
# [16] = system: PC-3 prostate; settings: 10 µM unless noted
# [17] = system: SK-MEL-5 melanoma; settings: 10 µM unless noted
# [18] = system: UACC-62 melanoma; settings: 10 µM unless noted
# [19] = system: LOX IMVI melanoma; settings: 10 µM unless noted
# [20] = system: SK-MEL-28 melanoma; settings: 10 µM unless noted
Compound,growth [1],growth [2],growth [3],growth [4],growth [5],growth [6],growth [7],growth [8],growth [9],growth [10],growth [11],growth [12],growth [13],growth [14],growth [15],growth [16],growth [17],growth [18],growth [19],growth [20]
CC(C)=CCc1c(O)c(CC=C(C)C)c2c(c1O)C(=O)C1=C[C@@H]3C[C@H]4C(C)(C)O[C@@](C/C=C(\C)C(=O)O)(C3=O)[C@@]14O2,-60.5% (active),5.16% (active),-19.3% (active),29.8%,-82.2% (active),5.98% (active),-9.35% (active),-77.5% (active),-38.2% (active),5.07% (active),-30% (active),-11.1% (active),33.7%,41.6%,-71.9% (active),11.3%,-94.9% (active),-22.3% (active),-97% (active),-11.2% (active)
CCOC(=O)c1c(NCC(=O)Nc2cccc([N+](=O)[O-])c2)sc2c1CCCC2,-15.2% (active),3.3% (active),-63.9% (active),-44% (active),-84.6% (active),-42.2% (active),-90.2% (active),-55.6% (active),-27% (active),-85.2% (active),-42.4% (active),-71.5% (active),-48.6% (active),-17.3% (active),-26.5% (active),-34% (active),-98.4% (active),-90.3% (active),-73% (active),-80.2% (active)
COc1cc(/C=C/C(=O)c2ccc(NC(=O)COc3cccc4cccnc34)cc2)cc(OC)c1OC,78.1%,34.1%,70.2%,73.7%,86.7%,81.6%,90.8%,72.3%,74.6%,91.4%,50.3%,81.2%,82.4%,73.7%,83.8%,84.6%,73.2%,70.1%,42.5%,95.2%
O=C(COc1ccc(C2SCC(=O)N2c2ccccc2)cc1)c1ccccc1 (configuration not stated),102%,88.9%,100%,81.6%,91.2%,93.4%,96.9%,101%,102%,102%,97.2%,105%,87.5%,99.4%,95.8%,80.5%,94.4%,68.6%,93.3%,105%
COc1ccc(CCN2C(=O)CSC2=S)cc1OC,18.9%,64.8%,95.6%,80.4%,59.2%,100%,102%,93.9%,96.4%,94.3%,84%,109%,112%,99.9%,99.5%,91.2%,85.2%,97%,56.6%,102%
IP(CCCSc1n(Cc2ccc3ccccc3c2)c(-c2ccccc2)c(-c2ccccc2)[n+]1Cc1ccc2ccccc2c1)(c1ccccc1)(c1ccccc1)c1ccccc1,34.7%,25.3%,14.6%,32.5%,99.7%,23.8%,31.8%,35.3%,4.7% (active),51.5%,94.5%,2.7% (active),43%,16.6%,10.3%,32.1%,67.6%,26.6%,8% (active),32.8%
COc1cc(-c2nc(SCc3ccc(C)cc3)[nH]c(=O)c2C#N)ccc1OCc1ccccc1,106%,87.9%,94.5%,104%,108%,97.6%,106%,101%,96.9%,105%,97.9%,109%,96.6%,97.2%,102%,107%,87.8%,97.8%,114%,101%
O=C(Nc1ccc(-c2nc(-c3cccc(O)c3)c(-c3ccnc(Br)c3)[nH]2)cc1)c1ccccc1,35.5%,1.18% (active),16.9%,30.2%,-37.1% (active),29.2%,-56.4% (active),16.6%,45.8%,22.6%,7.12% (active),12.2%,-2.13% (active),23.3%,20.8%,6.14% (active),-67% (active),22.1%,3.27% (active),34.2%
CCN1C(=O)N(CC)C2SC(N/N=C/C=C/c3ccccc3OC)=NC21 (configuration not stated),12.9%,18.3%,50.4%,26.5%,20.5%,50.9%,5.32% (active),-10.6% (active),73.5%,0.965% (active),13.7%,6.38% (active),18.8%,25.5%,18.1%,26.7%,13.2%,37.1%,5.74% (active),60.2%
COc1cc(C2CC(c3ccc(Nc4nc(NCCO)nc(Nc5ccc(Cl)cc5)n4)cc3)=Nc3c(N)nc(N)nc3N2)cc(OC)c1OC (configuration not stated),65.7%,16.4%,85.7%,60.6%,45%,63%,77.6%,80.1%,92.1%,81.2%,54.2%,60.9%,91.4%,47.1%,38.7%,41.9%,53.4%,77.6%,53.1%,96.4%
O=S(=O)(Nc1cc(Cl)cc(Cl)c1)c1ccc(-c2cnc(C3CC3)o2)cc1,22.3%,14.4%,60.4%,47.5%,8.4% (active),66.6%,17.4%,13.7%,75.1%,19.9%,30.9%,12.1%,-1.98% (active),42.9%,37.4%,27%,36.9%,39.1%,44.8%,69.9%
O=C1c2c(c3c4cccnc4[nH]c3c3ccc4ccccc4c23)C(=O)N1CCN1CCCCC1,41.7%,40.5%,77%,96%,70.5%,43.2%,28.5%,54.2%,94%,45.8%,45.5%,44.8%,53.8%,41.1%,55.1%,59.5%,48.1%,49.6%,,97%
COc1ccc(-c2nnc(/N=C3/C(=O)Nc4ccc(Br)cc43)o2)cc1,101%,93.1%,98.4%,108%,112%,99.3%,99.2%,97.9%,106%,101%,91.3%,113%,90%,97.8%,107%,104%,98.8%,95.7%,,102%
COc1ccc(C(=O)n2cc(C=O)c3ccccc32)cc1,105%,82.1%,93.2%,91.8%,106%,92.5%,99.6%,89.2%,103%,82.8%,87.9%,118%,99%,87.5%,93.9%,90.5%,98.1%,81.6%,76.2%,102%
CS(=O)(=O)c1nccc(-c2c(-c3ccc(F)c(OCc4ccccc4)c3)nc3sccn23)n1,-64% (active),75.9%,115%,93.1%,94.7%,104%,98.5%,95.1%,17.8%,51.7%,79.1%,103%,103%,96.7%,107%,-11.3% (active),96.2%,,44.6%,85.9%
